# Measurements reported in publication PMC8384837, “Expanding the binding specificity for RNA recognition by a PUF domain”.
# Assays:
# Test in all cases: yeast three-hybrid, YBZ-1, SC-Leu-His + 0.5 mM 3-AT, 4 days
# Settings in all cases: tags: N-Gal4 AD-HA kept; label: inside an RPR1-promoter hybrid RNA with tandem MS2 sites; ssRNA
# PUM1 PUF domain R7-RTM = PUM1 PUF domain R7-RTM (Homo sapiens, UniProt Q14671 828-1176, S1079R;N1080T;E1083M)
# Method in brief: (§1)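 The interaction score is the log change in variant frequency from input to selection. Scores were computed in log2 with a pseudocount of 1 for absent variants, using Illumina sequencing of PCR-amplified repeat regions. The input came from four days on SC-Leu and the selection from four days on SC-Leu-His + 0.5 mM 3-AT. The cells were strain YBZ-1 (LexA–MS2 coat fusion, HIS3 reporter) co-expressing Pumilio-1 PUF domain libraries and matching RNA elements from a centromeric plasmid.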
# PUM1 PUF domain R1-KRT = PUM1 PUF domain R1-KRT (Homo sapiens, UniProt Q14671 828-1176, S863K;Q867T)
# Method in brief: as §1
# PUM1 PUF domain R3-GRL = PUM1 PUF domain R3-GRL (Homo sapiens, UniProt Q14671 828-1176, C935G;Q939L)
# Method in brief: as §1
# PUM1 PUF domain R3-ACR = PUM1 PUF domain R3-ACR (Homo sapiens, UniProt Q14671 828-1176, C935A;R936C;Q939R)
# Method in brief: as §1
# PUM1 PUF domain R4-EYA = PUM1 PUF domain R4-EYA (Homo sapiens, UniProt Q14671 828-1176, N971E;H972Y;Q975A)
# Method in brief: as §1
# PUM1 PUF domain R5-TRF = PUM1 PUF domain R5-TRF (Homo sapiens, UniProt Q14671 828-1176, C1007T;Q1011F)
# Method in brief: as §1
# PUM1 PUF domain R5-GRN = PUM1 PUF domain R5-GRN (Homo sapiens, UniProt Q14671 828-1176, C1007G;Q1011N)
# Method in brief: as §1
# PUM1 PUF domain R6-AFE = molecular target: T1, PUM1 PUF domain R6-AFE (Homo sapiens, UniProt Q14671 828-1176, N1043A;Y1044F;Q1047E)
# T1 sequence: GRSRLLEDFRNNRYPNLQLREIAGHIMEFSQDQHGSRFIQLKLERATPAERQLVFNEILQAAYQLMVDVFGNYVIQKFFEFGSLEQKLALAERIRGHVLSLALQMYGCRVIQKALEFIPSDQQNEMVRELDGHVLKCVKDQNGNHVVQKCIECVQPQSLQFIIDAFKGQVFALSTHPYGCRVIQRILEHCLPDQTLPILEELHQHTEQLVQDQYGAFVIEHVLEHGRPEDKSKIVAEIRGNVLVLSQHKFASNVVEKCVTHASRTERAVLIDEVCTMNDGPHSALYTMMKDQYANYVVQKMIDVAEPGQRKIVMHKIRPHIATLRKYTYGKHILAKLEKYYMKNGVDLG
# Method in brief: as §1
# PUM1 PUF domain R2-AWD = PUM1 PUF domain R2-AWD (Homo sapiens, UniProt Q14671 828-1176, N899A;Y900W;Q903D)
# Method in brief: as §1
# PUM1 PUF domain R2-SWP = PUM1 PUF domain R2-SWP (Homo sapiens, UniProt Q14671 828-1176, N899S;Y900W;Q903P)
# Method in brief: as §1
# PUM1 PUF domain R5-KRQ = PUM1 PUF domain R5-KRQ (Homo sapiens, UniProt Q14671 828-1176, C1007K)
# Method in brief: as §1
# PUM1 PUF domain R8-KKP = PUM1 PUF domain R8-KKP (Homo sapiens, UniProt Q14671 828-1176, N1122K;Y1123K;Q1126P)
# Method in brief: as §1
# PUM1 PUF domain R1-IRR = PUM1 PUF domain R1-IRR (Homo sapiens, UniProt Q14671 828-1176, S863I;Q867R)
# Method in brief: as §1
# PUM1 PUF domain R1-RKD = PUM1 PUF domain R1-RKD (Homo sapiens, UniProt Q14671 828-1176, S863R;R864K;Q867D)
# Method in brief: as §1
sequence,measurement,setting,value
GGCUAGAACUAGUGGAUCCCCCGGCGCCCGGCGGCUCGAGCCCGGGUAAGUCUAAAUAGUCUGCAUGCCGCCGGGCGCCAUGCCUGCAGGUCGACUCUAGAAAACAUG,binding signal,PUM1 PUF domain R7-RTM,0.72 log2 enrichment (interaction score)
GGCUAGAACUAGUGGAUCCCCCGGCGCCCGGCGGCUCGAGCCCGGGUAAGUGUAAAUGGUCUGCAUGCCGCCGGGCGCCAUGCCUGCAGGUCGACUCUAGAAAACAUG,binding signal,PUM1 PUF domain R1-KRT,4.9 log2 enrichment (interaction score)
GGCUAGAACUAGUGGAUCCCCCGGCGCCCGGCGGCUCGAGCCCGGGUAAGUGUAAUUAGUCUGCAUGCCGCCGGGCGCCAUGCCUGCAGGUCGACUCUAGAAAACAUG,binding signal,PUM1 PUF domain R3-GRL,0.66 log2 enrichment (interaction score)
same,binding signal,PUM1 PUF domain R3-ACR,3.08 log2 enrichment (interaction score)
GGCUAGAACUAGUGGAUCCCCCGGCGCCCGGCGGCUCGAGCCCGGGUAAGUGUAUAUAGUCUGCAUGCCGCCGGGCGCCAUGCCUGCAGGUCGACUCUAGAAAACAUG,binding signal,PUM1 PUF domain R4-EYA,3.44 log2 enrichment (interaction score)
GGCUAGAACUAGUGGAUCCCCCGGCGCCCGGCGGCUCGAGCCCGGGUAAGUGUUAAUAGUCUGCAUGCCGCCGGGCGCCAUGCCUGCAGGUCGACUCUAGAAAACAUG,binding signal,PUM1 PUF domain R5-TRF,3.8 log2 enrichment (interaction score)
same,binding signal,PUM1 PUF domain R5-GRN,3.83 log2 enrichment (interaction score)
GGCUAGAACUAGUGGAUCCCCCGGCGCCCGGCGGCUCGAGCCCGGGUAAGUGGAAAUAGUCUGCAUGCCGCCGGGCGCCAUGCCUGCAGGUCGACUCUAGAAAACAUG,binding signal,PUM1 PUF domain R6-AFE,3.97 log2 enrichment (interaction score)
GGCUAGAACUAGUGGAUCCCCCGGCGCCCGGCGGCUCGAGCCCGGGUAAGUGAAAAUAGUCUGCAUGCCGCCGGGCGCCAUGCCUGCAGGUCGACUCUAGAAAACAUG,binding signal,PUM1 PUF domain R6-AFE,3.96 log2 enrichment (interaction score)
GGCUAGAACUAGUGGAUCCCCCGGCGCCCGGCGGCUCGAGCCCGGGUAAGUGUAAAAAGUCUGCAUGCCGCCGGGCGCCAUGCCUGCAGGUCGACUCUAGAAAACAUG,binding signal,PUM1 PUF domain R2-AWD,6.66 log2 enrichment (interaction score)
same,binding signal,PUM1 PUF domain R2-SWP,5.19 log2 enrichment (interaction score)
GGCUAGAACUAGUGGAUCCCCCGGCGCCCGGCGGCUCGAGCCCGGGUAAGUGUCAAUAGUCUGCAUGCCGCCGGGCGCCAUGCCUGCAGGUCGACUCUAGAAAACAUG,binding signal,PUM1 PUF domain R5-KRQ,5.21 log2 enrichment (interaction score)
same,binding signal,PUM1 PUF domain R5-GRN,1.4 log2 enrichment (interaction score)
GGCUAGAACUAGUGGAUCCCCCGGCGCCCGGCGGCUCGAGCCCGGGUAAGCGUAAAUAGUCUGCAUGCCGCCGGGCGCCAUGCCUGCAGGUCGACUCUAGAAAACAUG,binding signal,PUM1 PUF domain R8-KKP,3.24 log2 enrichment (interaction score)
GGCUAGAACUAGUGGAUCCCCCGGCGCCCGGCGGCUCGAGCCCGGGUAAGUGUAAAUUGUCUGCAUGCCGCCGGGCGCCAUGCCUGCAGGUCGACUCUAGAAAACAUG,binding signal,PUM1 PUF domain R1-IRR,2.12 log2 enrichment (interaction score)
same,binding signal,PUM1 PUF domain R1-RKD,2.73 log2 enrichment (interaction score)
